Results on six compounds are retold here after PubChem BioAssay (NCATS).

Holding throughout (experiment): Cytotoxic Profiling of Annotated Libraries Using Quantitative High-Throughput Screening (AID 1296008); further: nearly all actives have a fitted effect of over 60% in size
What all share (details): Five cell lines viability, CellTiter-Glo ATP luminescence, 48-72 h; max response: hits give low values
Background: In ATP-based viability assays light output follows the ATP content of the culture.

The subject of assay [1] is HaCat. In short, it runs like this: (§1)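 Compounds were pin-transferred onto cells and incubated 48 or 72 hr at 37 degree Celsius, 95% humidity. CellTiter-Glo was added, plates sat 10 min at room temperature, then ATP-coupled luminescence was imaged as the viability read-out.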
Assay [2] concerns KB-3-1. In short, it runs like this:
as §1

Assay [3] relates to NIH3T3. In short, it runs like this:
as §1

Inconclusive results are not listed. Active and inactive are the calls of the source. The call rests on the fitted dose curve; in most records, active means well fitted inhibition curve with a large enough effect; inconclusive means small, poorly fitted or top-dose-only effect; inactive means flat fitted curve, though single readings scatter.
On the % scale 0 is the no-effect control and ±100 the full control effect; potency means the concentration at half of the fitted maximal effect.

Regarding `CC(=O)OC1CC2(C)C3=CCC4(C)C5C(O)C(O)C(C(C)C)C5(C)CCC4(C)C3CCC2C(C)(C)C1OC1OC(CO)C(O)C(O)C1O` (stereo not drawn), the max response in assay [1] was -3% (inactive); in assay [2] it was 2.57% (inactive); in assay [3], 4.87% (inactive).

For `C=C[C@]1(C)C[C@H](O)[C@@H]2[C@H](OC(=O)[C@@H]2C)C1/C(C)=C/O[C@@H]1O[C@H](CO)[C@@H](O)[C@H](O)[C@H]1O` (stereo partly drawn), the max response in assay [1] was -9.44% (inactive); in assay [2] it was 0.273% (inactive); in assay [3], -22.7% (inactive).

For the compound `COc1ccc(F)cc1-c1cc(NC(=O)[C@@H]2CCCNC2)ncc1Cl`, the Potency in assay [1] is 1160 nM (active); in assay [2], 231 nM (active); in assay [3], 1030 nM (active).

Take `C[C@@H]1O[C@@H](O[C@H]2[C@@H]3C=CO[C@@H](O[C@@H]4O[C@H](CO)[C@@H](O)[C@H](O)[C@H]4O)[C@@H]3[C@@]3(CO)O[C@@H]23)[C@H](OC(=O)/C=C/c2ccc(O)c(O)c2)[C@H](O)[C@H]1O`: the max response in assay [1] is 1.24% (inactive); in assay [2], 6.2% (inactive); in assay [3], -3.69% (inactive).

Take `COC(=O)C1=CO[C@@H](O[C@@H]2O[C@H](CO)[C@@H](O)[C@H](O)[C@H]2O)[C@@H]2[C@@](C)(O)[C@@H](OC(=O)/C=C/c3ccc(O)cc3)C[C@]12O`: the max response in assay [1] is 1.25% (inactive); in assay [2] it was 0.0331% (inactive); in assay [3], 2.33% (inactive).

Consider `CC1COC2(OC3CC4C5CC(O[C@@H]6O[C@H](C)[C@@H](O[C@@H]7O[C@@H](C)[C@H](O)[C@@H](O)[C@H]7O)[C@H](O)[C@H]6O)C6CC(O)CCC6(C)C5CCC4(C)C3C2C)C(O)C1` (stereo partly drawn), for which the max response was -23.5% (inactive) in assay [1], 7.16% (inactive) in assay [2] and 4.8% (inactive) in assay [3].
